In all, about 290,000 compounds went through this assay and about 2,600 (0.9%) were called active.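 The calls were made as follows: active = inhibition above the mean of all tested compounds plus 3 SD, cutoff set per screening run (cut at about 7.5% in these data); inactive = the rest.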 Only a selection was taken, and actives are over-represented in it overall.
Tested on: VIM-2 metallo-beta-lactamase (Pseudomonas aeruginosa)
Assay: inhibition of VIM-2 nitrocefin hydrolysis – biochemical, epi-absorbance readout, Pseudomonas aeruginosa enzyme, primary screen (AID 1527);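 also: red hydrolysis product quenches plate fluorescence so inhibitors raise well fluorescence; 0% = enzyme with DMSO and 100% = DMSO without enzyme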
Conditions: purified VIM-2, nitrocefin hydrolysis, epi-absorbance fluorescence; at 5.6 µM; active compounds read high

Compound	inhibition
Cc1ccccc1NC(=S)NC(=O)Cc1ccc(Cl)cc1	-0.97% (inactive)
COc1ccc(/C=C2\SC(=S)N(CCC(=O)Nc3ccccn3)C2=O)cc1OC	-0.57% (inactive)
COc1cccc(NC(=O)C(=O)c2cn(CC(=O)N3CCOCC3)c3ccccc23)c1	1.81% (inactive)
C=CCn1c(SCc2ccc(C(=O)NCCO)cc2)nc2ccccc2c1=O	9.03% (active)
Cc1cc(=O)oc2cc(OCCC[n+]3ccccc3)ccc12	8.33% (active)
CC(C)c1cc(NCc2ccccn2)n2c(nc3ccccc32)c1C#N	3.25% (inactive)
CN(C)c1ccc(CNC2C3CC4CC(C3)CC2C4)cc1 (centres undefined)	-1.88% (inactive)
Cc1cccc(OCC(=O)NCCCNC(=O)c2ccccn2)c1	-2.83% (inactive)
NC(N)=Nc1nc(-c2ccccc2)c2cc(Cl)ccc2n1	9.54% (active)
CCOc1c(OC)cccc1C(=O)NCC1(c2ccccc2)CCCC1	-2.24% (inactive)
COc1ccc(CCNC(=O)c2ccc3c(c2)NC(=O)C(N2CCOCC2)S3)cc1OC (centres undefined)	0.07% (inactive)
CCCc1[nH]nc2c1C(c1c(C)nn(-c3ccccc3)c1Cl)C(C#N)=C(N)O2 (centres undefined)	-2.17% (inactive)
Clc1cc(-c2ccc(/C=N/n3cnnc3)o2)ccc1Br	14.1% (active)
O=C(Cc1cccs1)Nc1nnc(SCc2ccc(F)cc2)s1	0.7% (inactive)
CCN(CC)CCCNC(=O)COc1ccc2oc3c(c2c1)CCCC3	-0.12% (inactive)
COc1ccccc1OCCCC(=O)Nc1ccc2c(c1)OCCO2	-2.36% (inactive)
CCOC(=O)c1ccc2c(c1)nc(C)n2CC	-4.24% (inactive)
CC(NC(=O)C1CCCN(S(=O)(=O)c2ccc(-n3cnnn3)cc2)C1)c1ccc(F)cc1 (centres undefined)	1.19% (inactive)
NS(=O)(=O)c1ccc(NC(=O)COC(=O)c2cc3ccccc3oc2=O)cc1	0.95% (inactive)
COc1cccc(/C=C2\Sc3ccc(C(=O)NCC4CCCO4)cc3N(C)C2=O)c1 (centres undefined)	2.03% (inactive)
CSc1nc2ccccc2c(=O)n1Cc1ccc(F)cc1	-1.75% (inactive)
O=C(CN1CCN(S(=O)(=O)c2cc(Cl)ccc2Cl)CC1)c1ccc(O)c(O)c1	2.29% (inactive)
COc1cc(C)cc(CN2CCC(Cc3ccccc3)CC2)c1O	-1.32% (inactive)
CN(C)c1cc(-c2ccc(F)cc2)oc(=O)c1Cl	-0.81% (inactive)

Compound	inhibition
COCCCn1c(SCC(=O)NC2CCCC2)nnc1-c1ccccc1	-3.05% (inactive)
Cc1cccc(-c2nc(Nc3ccc(O)cc3)c3ccccc3n2)c1	-0.38% (inactive)
Cc1cc(N2CCN(c3ccccc3)CC2)nc(N2CCOCC2)n1	-1.05% (inactive)
O=C1Nc2cc(C(=O)N3CCC(N4CCCCC4)CC3)ccc2S/C1=C\c1ccccc1	27.9% (active)
O=c1[nH]c2c(c(=O)n1Cc1ccccc1)CCC2	-3.01% (inactive)
O=C(CCc1ccccc1)NNC(=O)COc1ccc(Cl)cc1	-4.89% (inactive)
COC(=O)c1ccccc1N=Nc1c(C)[nH][nH]c1=O	8.28% (active)
COCCNC(=O)c1ccc(-n2c(SCc3cccnc3)nc3ccccc3c2=O)cc1	-1.16% (inactive)
CCCn1c(SCC(=O)c2ccc3c(c2)OCCO3)nnc1C(C)C	9.77% (active)
O=C(NC(=S)Nc1ccccc1C(=O)O)c1ccc(-c2ccc(Br)cc2)o1	19.4% (active)
COc1ccc(CSc2nnnn2-c2ccc(C(=O)O)cc2)cc1	-2.38% (inactive)
CNC(=O)c1ccsc1NC(=O)c1ccc(S(=O)(=O)N2CCOCC2)cc1	18.2% (active)
COc1ccc(C(=O)N/N=c2\oc3ccccc3cc2C(N)=O)cc1	-2.23% (inactive)
Cc1ccn2c(c1)nc(=O)c1cc(S(=O)(=O)N3CCC(C)CC3)ccc12	3.01% (inactive)
Cc1ccc(S(=O)(=O)c2nc(-c3cccs3)oc2NCc2cccnc2)cc1	-1.14% (inactive)
COc1ccc(S(=O)(=O)N2CCN(C)CC2)c(C)c1	1.39% (inactive)
COc1ccc(CCn2c(=N)c(C(=O)NCc3ccco3)cc3c(=O)n4cccc(C)c4nc32)cc1	-1.42% (inactive)
Cc1cc2nc3c(=O)n(Cc4ccccc4)c(=O)[nH]c3nc2cc1N	13.2% (active)
O=C1/C(=C/c2ccc3c(c2)OCO3)Oc2cc(OCC(=O)N3CC(O)C[C@H]3C(=O)O)ccc21 (some centres undefined)	-0.7% (inactive)
COc1cccc(CN(C)CC2CCCN(CCc3ccc(Cl)cc3)C2)c1OC (centres undefined)	-0.31% (inactive)
Cc1nnc(SCC(=O)NCc2cccs2)[nH]c1=O	-0.38% (inactive)
COc1ccc(S(=O)(=O)NCC(=O)NCc2cc(=O)n(C)c(=O)n2C)cc1F	-1.12% (inactive)
O=C(NCC(=O)N1CCC2(CC1)NCCc1[nH]cnc12)c1ccc(Br)cc1	0.87% (inactive)
c1ccc(-c2cc(-c3ccccc3)[nH]n2)cc1	-2.1% (inactive)

Compound	inhibition
CC(Nc1nc(N2CCCC2)nc2ccccc12)c1ccccc1 (centres undefined)	10.3% (active)
COc1ccc(OCC(=O)NCCS(=O)(=O)N2CCN(c3ccc(F)cc3)CC2)cc1	-1.58% (inactive)
CCn1c(C(O)c2cc(OC)ccc2OC)nc2ccccc21 (centres undefined)	-0.51% (inactive)
CC(C)c1ccc(OCC(O)CN2CCN(c3ccccn3)CC2)cc1 (centres undefined)	-3.55% (inactive)
CC(C)Oc1ccc(CN2CCC(n3nccc3NC(=O)c3cccnc3)CC2)cc1	-0.44% (inactive)
CCc1cc(C(=O)c2ccc(OC)cc2)c(NC(=O)CN2CCN(C)CC2)s1	7.76% (active)
CCc1nc(Nc2ccc(NC(C)=O)cc2)c2oc3ccccc3c2n1	9.84% (active)
CCCCn1c(-c2cccc(C)c2)nc2cc3[nH]c(=O)c(C(C)C)nc3cc21	-2.3% (inactive)
Fc1ccc(-c2ccc(CNCc3ccccn3)o2)cc1Cl	38% (active)
CCOc1ccc2[nH]c(C(=O)N/N=C/c3cccc(OC)c3OC)cc2c1	-0.14% (inactive)
CCc1cc(C(N)=O)c(NC(=O)c2ccc(OC)cc2)s1	-2.73% (inactive)
O=S(=O)(NC1CCCCC1N1CCCCC1)c1ccc(Cl)cc1 (centres undefined)	-1.53% (inactive)
CC(=O)Nc1ccccc1Sc1ccc2c3c(cccc13)C(=O)N(c1ccc(C)cc1)C2=O	-3.98% (inactive)
COc1ccc(C(=O)C2CCCN(C(=O)c3cc(C)on3)C2)cc1F (centres undefined)	-2.54% (inactive)
CNC(=O)c1cc2c(ccc3ccccc32)oc1=N	0.24% (inactive)
CC(=O)c1cccc(NC(=O)C2CCCN(S(=O)(=O)c3cccc4nonc34)C2)c1 (centres undefined)	-0.2% (inactive)
Cn1c(C(=O)NCCN2CCc3ccccc3C2)cc2c(=O)[nH]c3ccccc3c21	6.06% (inactive)
Cc1ccc(Oc2nc(-c3ccccn3)nc3ccccc23)cc1	-1.45% (inactive)
COc1cc(NC(=O)CCNC(=O)Cn2ccc3ccccc3c2=O)cc(OC)c1OC	-1.82% (inactive)
COc1ccccc1C(=O)Nc1ccnn1C1CCN(C(=O)C(C)(C)C)CC1	-0.24% (inactive)
O=C(Nc1nc2ccccc2s1)c1ccc2c(c1)OCO2	-3.05% (inactive)
CCOC(=O)CSc1nc2ccc(C)cc2n2cnnc12	9.79% (active)
COc1ccc(CCNC(=O)CCn2c(=O)c3ccccc3n(CC(=O)NCC3CCCO3)c2=O)cc1OC (centres undefined)	-1.51% (inactive)
CNC(=O)c1cccc2nc3ccccc3nc12	12.2% (active)

Compound	inhibition
CCN1CCN(CCNC(=O)c2ccc3c(c2)NC(=O)/C(=C\c2ccc(OC)c(OC)c2)S3)CC1	23.2% (active)
Cc1ccc2nc(Nc3ccccc3)cc(C)c2c1	0.49% (inactive)
COc1cc(CN2CCN(Cc3ccc(C)cc3)CC2)c([N+](=O)[O-])cc1OC	0.03% (inactive)
Cn1c(C(=O)NCCCN2CCN(c3cccc(Cl)c3)CC2)cc2c(=O)n(C)c3ccccc3c21	-1.03% (inactive)
CCOc1cccc(-c2nn3c(-c4ccccn4)nnc3s2)c1	1.31% (inactive)
NS(=O)(=O)c1ccc(N=Nc2c(O)[nH]c3ccc(Br)cc23)cc1	-2.22% (inactive)
Cc1ccccc1-n1cc(CNC(=O)C2CCC(=O)N(C3CC3)C2)cn1 (centres undefined)	-2.92% (inactive)
CCc1ccc(/C=C2\SC(N3CCOCC3)=NC2=O)cc1	-0.98% (inactive)
COc1ccc(Cc2nnc(NS(=O)(=O)Cc3ccccc3)s2)cc1	13.9% (active)
O=C(Nc1nnc(C2CC2)s1)c1cc(Cl)sc1Cl	-3.26% (inactive)
COc1ccc(CCNc2nc3ccc(C)cc3n3cnnc23)cc1OC	0.51% (inactive)
Cc1ccc(NC(=O)c2cccnc2C(=O)Nc2ccc(C)cc2)cc1	-0.75% (inactive)
CN1CCN(c2ccc(NC(=O)COc3ccc(Cl)cc3Cl)cc2)CC1	11.7% (active)
CCN(CC)CCCNC(=O)c1c(O)c2cc(F)cc3c2n(c1=O)C(C)CC3 (centres undefined)	8.41% (active)
Cn1c(C(=O)N2CCC(C(N)=O)CC2)cc2c(=O)n(C)c3ccccc3c21	2.96% (inactive)
CCCCN(C)CCCNC(=O)c1cc(-c2cccs2)nc2ccccc12	-1.4% (inactive)
Cc1ccc2nc3n(c(=O)c2c1)CCC3	-2.8% (inactive)
Cn1c(=O)cc(OCCCC(=O)N2CCN(Cc3ccc4c(c3)OCO4)CC2)c2ccccc21	9.27% (active)
CCS(=O)(=O)N1CCC(N2CCN(c3ccccc3)CC2)CC1	-1.31% (inactive)
Cc1cc(Cl)c2oc(C(=O)NC(C)c3ccncn3)c(C)c2c1 (centres undefined)	-1.68% (inactive)
CC(Nc1nc(N2CCOCC2)nc2ccccc12)c1ccccc1 (centres undefined)	-1.07% (inactive)
CCC(c1nnnn1C(C)(C)C)N(Cc1cc2cccc(C)c2n2nnnc12)C1CCCC1 (centres undefined)	-3.3% (inactive)

Source: PubChem BioAssay AID1527 (The Scripps Research Institute Molecular Screening Center, 2009)
